Many of the other results were omitted from the sample, so hits are more common in it than they were.
Pf Dd2 growth: inhibitors of Plasmodium falciparum Dd2 growth. Potency, µM (series often up to 28.9 µM), hits mostly inhibitors. P. falciparum Dd2 growth, SYBR Green, 72 h. hit rate 4.3% among 120,000; active = well fitted inhibition curve with a large enough effect; note: nearly all actives have a fitted effect of over 65% in size
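Readout: SYBR Green fluorescence, 485 nm excitation, 535 nm emission, after ~16 h lysis at 37C. Before that, Dd2-infected red cells (2.5% hematocrit) grew 72 h with compound, 29 uM top final concentration.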
A number is an active result; 0 = inactive; [ ] = remark or other dose.

SMILES	Pf Dd2 growth
COc1coc(CN2CCCC(CCc3ccccc3F)C2)cc1=O (configuration not stated)	0
Cc1ccccc1Nc1nnc(-c2ccc(C)c(S(=O)(=O)N3CCN(C)CC3)c2)c2ccccc12	0
Cc1ccc(C)c(Cn2ccn3nc(-c4ccccc4)c(CO)c3c2=O)c1	0
O=C1CC(c2ccccc2)N(S(=O)(=O)c2cccc(F)c2)CCCCCCN1 (configuration not stated)	0
Cc1ccccc1-c1cc(-c2cn[nH]c2)c2cncn2c1	0
COc1ccc(C2NC(=O)NC(C)=C2C(=O)Nc2ccccc2)cc1OC (configuration not stated)	0
CC1(C)CN(S(=O)(=O)N2CCCC2)CC1c1ccccc1 (configuration not stated)	0
CC(=O)c1ccc(N2CCN(C(=O)CCCn3c(=O)[nH]c4ccsc4c3=O)CC2)cc1	0
O=C(Nc1c(C(=O)N2CCN(c3ccccc3)CC2)oc2ccccc12)c1ccccc1F	0
COC[C@@H]1CN(C(=O)Cc2c(C)noc2C)C[C@H]1c1ccncc1	0
COc1ccccc1Cc1nc2ccccc2nc1SCC(=O)NCc1ccccc1Cl	0.891µM
O[C@@H]1C[C@@H](c2nc(Cc3ccccc3)no2)N(CCCc2ccccc2)C1	0
CN(c1ccccc1)c1ccc2nnc(-c3cc(C(=O)NC4CCOCC4)ccn3)n2n1	0
COc1ccc(Cl)cc1C(=O)N1CCCN(c2cc(-c3ccc(F)cc3)[nH]n2)CC1	0
Cc1cnn(CCC(=O)N2CCCCCCNC(=O)CC2)c1	0
O=S(=O)(c1cccnc1)N1CC(c2noc(C3CCCN3CC3CC3)n2)C1 (configuration not stated)	6.3µM
COc1ccc2c(c1)nc1n2[C@@H](CNC2CCOCC2)COC1	0
Cc1cccc(NC(=O)N2CCCC(Cn3cnc4cccnc43)C2)c1 (configuration not stated)	0
CC(=O)N1CCc2cc(Br)cc(S(=O)(=O)N3CCC(C(=O)N(C)c4cc(C)ccc4C)CC3)c21	0
CCCCN(C)CC(O)Cn1cc(/C=C/C(=O)c2ccc(OCC)cc2)c2ccccc21 (configuration not stated)	3.5µM
CCN(CC)C(=O)[C@@H]1CCC[C@@H](N(C)C)CN(C)C(=O)C1	0
COc1ccc(OC)c(NC(=O)Cn2nc3c(cc2=O)CCCCC3)c1	0
COCCNc1ccc2nnc(-c3ccc(C)cn3)n2n1	0
CN(C)CCNC(=O)c1nc2nc(-c3ccccc3)c(-c3ccc(Cl)cc3)cc2n1C	5.01µM
COC(=O)CNC(=O)NCCc1ncc(C)n1C1CCCC1	0
SMILES	Pf Dd2 growth
CCOc1cc(CN2CCOc3ccc(C(=O)NCc4ccccc4F)cc3C2)ccc1O	0
CCC(=O)N1CCc2cc(Br)cc(S(=O)(=O)NCCc3ccccc3Cl)c21	0
COc1ccc(CC(=O)NC2CCN(c3cc(-c4ccc(Cl)cc4)[nH]n3)CC2)cc1	0
O=C1C(OCC2CC2)C2(CCCCC2)N1C1CCN(Cc2cccnc2)CC1 (configuration not stated)	8.9µM
COc1ccccc1C(=O)N1CCN(C(=O)c2nnn3c2COC(c2ccc(C)cc2)C3)CC1 (configuration not stated)	0
CCN(C(=O)c1cc2c(Cl)nc3ccccc3c2s1)c1cccc(Cl)c1	10µM
CCN(C(=O)Cn1cnc2onc(-c3ccc(F)cc3)c2c1=O)c1ccc(OC)cc1	11.2µM
FC(F)(F)Oc1ccc(-c2cnc([C@@H]3COCCN3Cc3ccncc3)[nH]2)cc1	0
Cc1c(Cl)cccc1-n1ncc(C(=O)N2CCN(C)CC2)c1C1CCN(C(=O)OC(C)(C)C)CC1	0
COc1ccc2[nH]cc(CCN=C(NC(=O)c3ccccc3C)Nc3nc(C)cc(C)n3)c2c1	8.91µM
O=C(COc1ccccc1)NC1CCCc2c1[nH]c1ccccc21 (configuration not stated)	0
Cc1nn2c(c1-c1ccccc1Oc1ccccc1)N(C(=O)C1CCC1)CCC2	0
CCCc1cc(N2CCC(NCCOC(C)C)CC2)nc(C)n1	0
CCC(CC)C(=O)N1CC2CC(C1)[C@H]1CCCC(=O)N1C2 (some centres not stated)	0
COc1ccc(-c2nc(C3CC3)nc3c2CCN(Cc2ccc(NC(C)=O)cc2)CC3)cc1	8.91µM
Cn1cc(CN2C[C@H](C(=O)Nc3ccn(C)n3)C[C@@H]2c2cccc(C(F)(F)F)c2)cn1	0
CC1CCCCN1C(=O)c1cnc(Cc2c(Cl)cccc2Cl)[nH]c1=O (configuration not stated)	0
Cc1cn2nnc(C(=O)NCc3ccc4c(c3)OCO4)c2c(=O)[nH]1	6.3µM
O=C(c1nccc2ccccc12)N1CC(CO)C2(CCNCC2)C1 (configuration not stated)	0
CCOC(=O)c1cnc2ccccc2c1Nc1ccc(N2CCOCC2)cc1	0
